High-throughput results deposited in PubChem BioAssay by National Center for Advancing Translational Sciences (NCATS).
ALOX15B inhib: 15-hLO-2 (ALOX15B) enzyme inhibition | Potency, µM (titrated, usually from 57.1 µM), actives largely listed as inhibitors | AID 881 | hit rate 0.56% among 110,000 | purified 15hLO-2, xylenol orange hydroperoxide absorbance | O15296; note: nearly all actives have a fitted effect of over 60% in size
Target sequence (O15296 whole entry, looked up): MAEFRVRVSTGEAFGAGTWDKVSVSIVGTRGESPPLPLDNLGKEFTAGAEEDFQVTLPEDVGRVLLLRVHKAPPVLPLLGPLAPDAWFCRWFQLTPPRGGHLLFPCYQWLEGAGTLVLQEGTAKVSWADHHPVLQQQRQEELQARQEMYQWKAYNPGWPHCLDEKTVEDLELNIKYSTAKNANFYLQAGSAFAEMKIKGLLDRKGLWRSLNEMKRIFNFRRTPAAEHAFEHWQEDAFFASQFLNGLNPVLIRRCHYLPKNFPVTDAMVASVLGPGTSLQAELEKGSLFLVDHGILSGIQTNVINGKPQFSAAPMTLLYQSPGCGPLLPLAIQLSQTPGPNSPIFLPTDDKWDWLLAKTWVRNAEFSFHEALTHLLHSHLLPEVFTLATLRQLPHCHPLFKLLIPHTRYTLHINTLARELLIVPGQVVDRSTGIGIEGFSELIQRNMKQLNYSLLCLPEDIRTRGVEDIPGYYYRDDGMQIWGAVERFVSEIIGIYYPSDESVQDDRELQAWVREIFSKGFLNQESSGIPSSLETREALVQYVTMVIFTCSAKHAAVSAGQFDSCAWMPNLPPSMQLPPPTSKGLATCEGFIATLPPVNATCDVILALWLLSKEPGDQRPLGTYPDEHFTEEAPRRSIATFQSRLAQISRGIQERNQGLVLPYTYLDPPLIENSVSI
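Purified human 15hLO-2 (50 nM final) preincubated with compounds 15 min at room temperature in 25 mM Hepes pH 7.5, 0.01% Triton X-100, then 45 uM arachidonic acid added for 90 min; hydroperoxide detected via ferrous/xylenol orange, 573/405 nm absorbance ratio.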
PNC inhibitor: perinucleolar compartment assembly inhibition. PC3M PTB-GFP, PNC prevalence imaging, 16 h; stronger effect = lower value. activity change (PNC), negative = inhibition, % at 10 µM. hit rate 3.1% among 140,000;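 active = readout at or below -70, meaning at least 70% loss of cells showing the perinucleolar compartment, a nuclear body marking cancer cells; inconclusive = readout between -30 and a set limit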
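Compounds are pinned in duplicate onto adhered PC3M cells stably expressing GFP-tagged PTB and incubated 16 h at 37 C. Cells are then fixed, nuclei stained with Hoechst, and PNC-positive cells counted.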
IMPase Li cell: membrane-permeable IMPase blocker, potentiated with lithium. AID 1457. Potency, µM (top dose mostly 59.4 µM), most hits filed as inhibitors. hit rate 0.35% among 210,000. CHO-M1 cells, IP1 TR-FRET (IP-One), carbachol + lithium;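 note: IP1 builds up when IMPase is blocked and the TR-FRET signal falls; nearly all actives have a fitted effect of over 50% in size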
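CHO cells stably expressing M1 receptor (2000/well) were cultured 16–30 h, then exposed to compounds with a small lithium addition for 30 min at 37C. IP1 was measured by TR-FRET competition; AC50 from Hill fits.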
12-hLO inh: 12-hLO (ALOX12) enzyme inhibition; P18054; hit rate 0.12% among 150,000; Potency, µM (doses to about 57.1 µM), usual class: inhibitors; purified 12-hLO, xylenol orange hydroperoxide absorbance; note: nearly all actives have a fitted effect of over 55% in size
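Purified human 12hLO (150 nM), preincubated 15 min with compound, then 40 uM arachidonic acid for 30 min, room temperature, Hepes pH 7.0 with 0.01% Triton X-100. Hydroperoxide detected by ferrous iron/xylenol orange; 573/405 nm absorbance ratio gives reaction progress.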
HPGD inh: blocks human HPGD enzyme activity; hit rate 4.3% among 150,000; P15428; Potency, µM, actives largely listed as inhibitors; purified HPGD, NADH fluorescence kinetic, PGE2 substrate; AID 894; active = well fitted inhibition curve with a large enough effect, not every such curve was filed as active; inconclusive = small, poorly fitted or top-dose-only effect, or another doubt; inactive = no such curve, though single readings can be large or run the other way
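20 nM HPGD preincubated 15 min at room temperature with compound in 50 mM Tris-HCl pH 8, 0.01% Tween 20. Started with 1 mM NAD+ and 30 uM prostaglandin E2; NADH fluorescence (360/450 nm) read 5 times over 30-s intervals, last minus first.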
IMPase cell inh: membrane-permeable compound that blocks inositol monophosphatase. 120,000 tested, under 10 active. inhibition (IP1 accumulation), % at 46.1 µM. P97697. CHO-M1 cells, IP1 accumulation, HTRF TR-FRET ratio; active = well fitted curve in the direction sought with a large enough effect in the signal ratio, not every such curve was filed as active; inconclusive = small, poorly fitted or top-dose-only effect, or a change in a side signal; inactive = no such curve, though single readings can be large or run the other way; the % refers to the signal ratio;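 note: cells stimulated with carbachol in lithium chloride buffer; higher means more IMPase inhibition seen as more IP1 and lower FRET ratio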
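Cellular IMPase inhibition is scored as a rise in cytosolic IP1, detected by competitive TR-FRET between d2-labelled IP1 and a europium anti-IP1 antibody. M1-expressing CHO cells were stimulated with carbachol for 30 min at 37C, with lithium (50 mM LiCl) present in the buffer.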
Hits are given with their value; - = inactive; ? = inconclusive; . = no result shown; [ ] = another dose, or the depositor's remark. Shown are actives, neighbours in structure and some others; about 5.4% of the full set was active somewhere. Unless noted, calls come from the whole dose curve; as a rule, active = well fitted curve in the direction sought with a large enough effect; inconclusive = small, poorly fitted or top-dose-only effect, or another doubt; inactive = no such curve, though single readings can be large; an effect the other way counts as inactive or inconclusive.

SMILES	ALOX15B inhib	PNC inhibitor	IMPase Li cell	12-hLO inh	HPGD inh	IMPase cell inh
CC(N)CCCP(=O)(O)O (stereo not given)	.	.	-	.	.	.
COc1cc(/C=N/NC(=O)c2ccc(COc3cc(C)ccc3C(C)C)cc2)cc(OC)c1O	.	-	-	-	-	.
Cn1ncc(Cl)c1C(=O)NCc1cc(C(C)(C)C)n[nH]1	.	-	-	-	18µM	.
C=C(C)[C@H]1CC=C(CO)CC1	-[0.0915 µM]	.	-	-[0.00818 µM]	-	.
COc1ccccc1NC1=CC(=O)CC(c2ccccc2)C1 (stereo not given)	.	-96	-	-	-	.
N#CC1=C(N)SC(N)=C(C#N)C1c1cccc(Oc2ccccc2)c1	?	?	-	-	22µM	-
COC(=O)N/N=C/c1ccc(-c2ccc(C)c(Cl)c2)o1	.	-	-	-	14.1µM	-
O/N=C/c1cc(Br)cc(Br)c1OCc1ccccc1	-	-	-	-	14µM	-
C/C=C/c1ccc2oc(-c3ccc(O)cc3)c(C)c2c1	.	.	-	.	?	.
Cc1ccc(Cn2ccc(NC(=O)c3cc(-c4ccccc4)on3)n2)cc1	-	-	-	-	-	-
COC(=O)N/N=C/c1ccc(-c2cc(Cl)cc(Cl)c2)o1	.	-	-	-	-	.
CC1(C)CC2CC(C)(CN2C(=O)COC(=O)Cn2[nH]c(=O)c3ccccc3c2=O)C1 (stereo not given)	-	-88	-	-	-	-
CCc1ccc(NC(=O)CSc2nnc(Cc3cccn3C)n2-c2ccc(F)cc2)cc1	-	-90	-	-	-	-
BrC(=C\c1ccccc1)/C=N/n1cnnc1	.	.	-	.	.	.
Cc1ccc(-c2nn(C)c(=O)c3ccccc23)cc1S(=O)(=O)N1CCCC1	-	-	-	-	?	-
CN(C)c1nc(N)nc(/C(C#N)=C/C2CC3C=CC2C3)n1 (stereo not given)	-	-	-	-	17.8µM	-
CC1(C)C(=O)C2C[C@]3(O)C4=CC(=O)OC(c5ccoc5)[C@]4(C)CCC3[C@](C)(C2=O)C1CC(=O)O (stereo not given in full)	-	.	-	-	-	.
O=C(CCN1CCOCC1)Nc1ccc(F)cc1F	-[11.4 µM]	.	-	-[11.4 µM]	-	.
CC(C)(C)c1ccc(C2Sc3ccccc3NC3=C2C(=O)c2ccccc23)cc1 (stereo not given)	.	.	.	.	.	-
CSc1ncccc1C(=O)OCC(=O)Nc1ccc(S(=O)(=O)N2CCCC2)cc1	.	-	-	-	-	.
CCCCNC(=O)c1sc(=S)n(-c2ccccc2OC)c1N	?	?	-	-	32µM	?
CC1(C)CC(=O)c2c(oc3cc4c(cc23)OCO4)C1	-	.	-	?	2.5µM	.
COc1ccc(NC2=NCC(=O)N2c2ccccc2)c(OC)c1	-	-94	-	-	-	-
CNC(=O)C1=C(C)n2c(nc3ccccc32)NC1c1ccc(OC)cc1 (stereo not given)	.	-114	-	-	-	.
CCCCC1=CC2=C(c3ccco3)C(=O)C(C)(OC(=O)c3ccc(OC)cc3)C(=O)C2=CO1 (stereo not given)	.	.	-	-	-	.
SMILES	ALOX15B inhib	PNC inhibitor	IMPase Li cell	12-hLO inh	HPGD inh	IMPase cell inh
CC(=O)Nc1ccc(NS(=O)(=O)c2ccc(Cl)s2)cc1	.	.	-	.	.	.
COC(=O)N[C@@H](c1cccc(C)c1)[C@@H](C)[N+](=O)[O-]	.	.	-	.	-	.
CC1CCN(C(=O)CSc2nnc(-c3cccnc3)n2C2CCCCC2)CC1	-	-	-	-	22µM	-
O=C1CCCCCN1Cc1ccccc1	-	-	-	-	-	-
COc1cccc(C2=NOC(C(=O)N3CCc4ccccc4C3)C2)c1 (stereo not given)	.	?	-	-	-	-
C[C@H]1Cc2c(COc3ccccc3)nc3c(c2CO1)CN(C(=O)c1ccco1)CC3	.	.	-	-[11.4 µM]	-	.
CCOC(=O)N1CCN(C(=O)C2CCCN(Cc3nc(-c4ccc(Cl)cc4)oc3C)C2)CC1 (stereo not given)	-	-100.5	-	-	-	-
CCOC(=O)c1sc(=S)n(-c2ccccc2OC)c1N	-	-	-	-	?	-
O=C(CCCOc1ccc(Cl)cc1Cl)NCC1CCCO1 (stereo not given)	.	-	-	-	11µM	-
Cc1cccc(CCn2c(=O)c3ccccc3n(Cc3ccccc3C)c2=O)c1	.	.	.	.	.	-
CC(=O)Nc1c(C(=O)N2CCCCCC2)cnn1-c1ccccc1Cl	.	-	-	-	14µM	-
Cc1c(OCc2nn[nH]n2)ccc2c(-c3ccccc3)cc(=O)oc12	-	-	-	-	13µM	-
Cc1nc(NC(=O)/C=C/c2ccccc2)sc1C(=O)N(C)C	.	?	-	-	-	.
